LmPK inh: LmPK (Leishmania mexicana) enzyme inhibition; Potency, µM (titrated, usually from 57.5 µM), without a hit: top-dose activity change, negative = inhibition, most hits filed as inhibitors; 290,000 compounds, 0.37% hits; Q27686; purified LmPK, Kinase-Glo ATP luminescence, 1 h; AID 1721; further: potency means the concentration at half of the fitted maximal effect; on the % scale 0 is the no-effect control and ±100 the full control effect
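Purified LmPK (0.1 nM) converted ADP (0.1 mM) to ATP with PEP (0.5 mM) in imidazole buffer pH 7.2 with KCl and MgCl2, 1 h at room temperature. ATP was read by Kinase-Glo luminescence; data normalized to uninhibited and no-enzyme controls.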
Giardia FBPA inh: inhibitors of Giardia lamblia fructose-1,6-bisphosphate aldolase; 290,000 compounds, 0.71% hits; Potency, µM (top dose mostly 59.6 µM), for the others: top-dose activity, negative = inhibition, actives largely listed as inhibitors; A8B2U2; purified Giardia FBPA; further: potency means the concentration at half of the fitted maximal effect; on the % scale 0 is the no-effect control and ±100 the full control effect; nearly all actives have a fitted effect of over 55% in size
Target sequence (A8B2U2 whole entry, looked up): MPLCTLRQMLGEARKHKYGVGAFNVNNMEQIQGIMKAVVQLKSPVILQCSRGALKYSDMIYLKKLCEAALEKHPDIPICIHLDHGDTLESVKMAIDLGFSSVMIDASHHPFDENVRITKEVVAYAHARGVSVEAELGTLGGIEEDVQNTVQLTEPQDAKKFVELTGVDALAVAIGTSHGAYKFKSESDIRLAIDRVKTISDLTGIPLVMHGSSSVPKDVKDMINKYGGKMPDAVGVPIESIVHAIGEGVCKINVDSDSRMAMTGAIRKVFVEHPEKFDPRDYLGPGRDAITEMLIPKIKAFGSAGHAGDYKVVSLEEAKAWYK
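40 nM FBPA preincubated 10 min at RT with compound (up to 57.5 uM final), then substrate plus GAPDH/TPI/NAD/arsenate coupling and diaphorase/resazurin added. Fluorescence read after 20 min at RT, 525/598 nm.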
RE007 growth inh: less growth of the S. pombe RE007 Vpr strain. S. pombe RE007 Vpr strain, BacTiter-Glo ATP luminescence, 24 h. Potency, µM (highest dose often 92.2 µM), for inactives: top-dose activity change, negative = less growth, usual class: inhibitors. 360,000 compounds, 0.21% hits. AID 651644; active means well fitted falling curve with a large enough effect; inconclusive means small, poorly fitted or top-dose-only effect; inactive means no such curve, though single readings can be large or run the other way; further: potency means the concentration at half of the fitted maximal effect; on the % scale 0 is the no-effect control and ±100 the full control effect; nearly all actives have a fitted effect of over 50% in size
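Fission yeast strain RE007, carrying one chromosomally integrated HIV-1 vpr copy, was seeded at OD 0.01 in PMG+AL medium with 23 nL pinned compound. After 24 h at 30 °C and 99% humidity, viability was read by BacTiter-Glo luminescence.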
Tb PYK inh: inhibitors of Trypanosoma brucei pyruvate kinase; Q57TT1; TbPYK enzyme, Kinase-Glo Plus ATP luminescence, 45 min; Potency, µM (top dose mostly 76.8 µM), inactives show at the highest dose activity, negative = inhibition, actives largely listed as inhibitors; 410,000 compounds, 0.12% hits; AID 624173; further: potency means the concentration at half of the fitted maximal effect; on the % scale 0 is the no-effect control and ±100 the full control effect; nearly all actives have a fitted effect of over 50% in size
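T. brucei PYK with substrate was exposed to pin-transferred compounds across a concentration series, then started with 130 uM ADP (final). After 45 min at room temperature, Kinase-Glo Plus luminescence was read, normalized and curve-fitted.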
LmPK inh confirm: Blocks LmPK activity, confirmation assay | purified LmPK, Kinase-Glo ATP luminescence, 1 h | shares compounds with LmPK inh | Potency, µM (titrated, usually from 57.5 µM), for inactives: at the highest dose activity change, negative = inhibition, usual class: inhibitors | AID 2559 | 150 compounds, 40% hits;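 active means compounds giving a full or partial concentration-response curve, as inhibitors or activators; inconclusive means weak, top-dose-only or unclear curve responses; inactive means no response at any tested dose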
Numbers without * were called inactive; ? = inconclusive; . = not tested or not shown; [ ] = dose if it differs, or a comment. A selection: hits, their analogues and other compounds. The true share with any hit is near 0.95%. Unless noted, the call rests on the fitted dose curve; in most records, active means well fitted curve in the direction sought with a large enough effect; inconclusive means small, poorly fitted or top-dose-only effect, or another doubt; inactive means no such curve, though single readings can be large; an effect the other way counts as inactive or inconclusive.

SMILES	LmPK inh	Giardia FBPA inh	RE007 growth inh	Tb PYK inh	others
COc1ccc(-n2c(Cn3nc(C(F)(F)F)cc3C)n[nH]c2=S)cc1	-8.5%	-19.5%	5.6%	3.16µM*
Cc1cc(/C=N/NC(=O)c2ccncc2)c(C)n1-c1ccccc1	-3.3%	-17.2%	25.7%	1.5%
NS(=O)(=O)c1ccc(N=Nc2c[nH]c(=O)c(O)c2)cc1	?	7.06µM*	-20.3%	?
COC(=O)COc1ccc(/C=C2/SC(=O)N(CC(=O)N3CCCC3)C2=O)cc1Br	-5.4%	5.4%	-4.2%	0.4%	LmPK inh confirm=4.2%
Cc1oc2c(c1C(=O)c1ccc(Cl)cc1)C(=O)C(=O)c1ccccc1-2	-0.8%	0.889µM*	-14.8%	3.3%
O=C(C=Cc1ccccn1)c1ccccc1O	.	.	?	-12.0%
CCOC(=O)NNc1ccc2nonc2c1[N+](=O)[O-]	-1.2%	7.06µM*	25.1µM*	-16.5%
CCOC(=O)c1ccc(N2C(=O)CC(N3CCCC(C)C3)C2=O)cc1 (stereo unspecified)	1.8%	20.1%	3.16µM*	-0.1%
CCOC(=O)N1CCN(C2=Nc3cccc4cccc2c34)CC1	-2.6%	?	-4.6%	1.0%
CCN1C(=O)c2ccccc2C1Nc1cccc(OCCN2CCCCC2)c1 (stereo unspecified)	.	.	.	0.0%
CCOC(=O)C1=CCN(S(=O)(=O)c2ccc(C)cc2)C1c1ccc(Br)cc1 (stereo unspecified)	.	.	-3.5%	-6.8%
CCOc1ccc2c(c1)n([O-])c1c([n+]2=O)CCCC1	-6.3%	14.1µM*	10.5%	-12.7%
CCCCCCCCCCCCCCCCCCCCCC(=O)Nc1ccn([C@@H]2O[C@H](CO)[C@@H](O)[C@@H]2O)c(=O)n1	.	.	.	-6.1%
Cn1cc(Cl)c(-c2n[nH]c(=S)n2-c2ccc(F)cc2)n1	-18.0%	-17.8%	1.0%	?
CS/C(Nc1cc(Cl)ccc1Cl)=C(/C#N)C(=O)c1ccco1	22.4µM*	-10.4%	-16.4%	31.6µM*
OCC1(CO)COC(C(Cl)(Cl)Cl)OC1	.	.	.	1.8%
COc1ccc2c(c1)c1c(c(=O)n(Cc3ccccc3)c(=O)n1CC(=O)Nc1cc(C)cc(C)c1)n2C	.	.	.	4.4%
Cc1ccc(S(=O)(=O)NN=CC2(c3ccccc3)CC2)cc1	.	.	5.1%	-0.7%
CCC(C)n1c(-c2cccc(S(=O)(=O)N3CCOCC3)c2)n[nH]c1=S (stereo unspecified)	.	.	-3.2%	7.08µM*
CC1(Cc2ccc(OC(F)(F)F)cc2)C(=O)Nc2ccc(S(=O)(=O)NC3CCCCC3)cc21 (stereo unspecified)	.	.	6.7%	-5.1%
CCN(CC)c1ccc(C(=O)O)cc1	-4.3%	-3.2%	-15.5%	-11.9%
COc1ccc(C(=O)Oc2cccc3cccnc23)cc1S(=O)(=O)N1CCOCC1	2.1%	-23.1%	31.6µM*	-1.5%
Cc1ccc(C(=O)c2c(C)oc3c2C(=O)C(=O)c2ccccc2-3)cc1	0.3%	0.629µM*	25.1µM*	6.2%
CN(Cc1cn(C)nc1-c1cccc(Cl)c1)Cc1nccn1C	2.2%	-0.3%	8.1%	-8.2%	LmPK inh confirm=-0.6%
C#CCn1c(=O)c2c(nc(/C=C/c3cccc(OC)c3)n2C)n(CCCOP(=O)(O)O)c1=O	.	-8.1%	.	.
SMILES	LmPK inh	Giardia FBPA inh	RE007 growth inh	Tb PYK inh	others
COc1ccc(-c2n[nH]c(=S)n2-c2ccc(C)cc2)cc1	2µM*	0.8%	18.6%	?
Cc1c(Cl)c(-c2n[nH]c(=S)n2-c2ccc(F)cc2)nn1C	?	-0.1%	1.1%	3.98µM*
CCN1C(=O)C2(SC(NC(C)=O)=NN2C(C)=O)c2cc(C)ccc21 (stereo unspecified)	-2.3%	0.4%	-6.3%	3.7%	LmPK inh confirm=1.9%
COc1ccc(S(=O)(=O)/N=C2\C=C(Nc3ccc(O)cc3)C(=O)c3ccccc32)cc1	-21.3%	?	-21.0%	-27.3%
Cc1cc(C(=O)N/N=C/c2ccc(O)c(O)c2O)c(C)n1-c1ccccc1	-3.2%	15.8µM*	13.5%	10.1%
Cc1oc2c(c1C(=O)N1CCC(C)CC1)C(=O)c1ccccc1C2=O	-2.3%	?	-7.2%	0.1%
O=C(O)c1cccc(S(=O)(=O)Nc2ccc3c(c2)CCC3)c1	0.6%	2.6%	-0.9%	-4.5%
CCN(CC)CCNC(=O)CCCCn1c(=S)[nH]c2c([nH]c3ccc(OC)cc32)c1=O	2.82µM*	-9.3%	8.4%	?
Cc1ccc(-n2c(Cn3ncc4ccccc4c3=O)n[nH]c2=S)cc1	0.6%	-8.0%	1.5%	?
Cc1ccc(-c2cc(O)cc3sc(=O)oc23)cc1C	1.0%	-2.1%	39.8µM*	-3.7%
Cc1ccc(/C=C/C(=O)c2ccc(C)cc2)cc1	-7.7%	-10.0%	1.4%	-0.9%
C(=N\Nc1nc2ccccc2[nH]1)/c1ccncc1	0.7%[11.5 µM]	2.8%	0.4%	-1.2%
O=Nc1ccc(NOC(=O)c2ccccc2)cc1	12.6µM*	-11.7%	10µM*	?
Cc1nn(C(C)c2n[nH]c(=S)n2-c2ccc(F)cc2)c(C)c1[N+](=O)[O-] (stereo unspecified)	6.6%	3.6%	4.0%	?
S=c1[nH]nc(-c2ccc(Cl)cc2)n1-c1ccc(Cl)cc1	?	?	7.1%	?
Cc1ccc(-n2c(=O)c3c(C)c(C(=O)N(C)C)sc3n(CC(=O)N(C)c3ccccc3)c2=O)cc1C	.	.	.	-3.3%
Cc1nn(CCc2n[nH]c(=S)n2-c2ccc(F)c(Cl)c2)c(C)c1[N+](=O)[O-]	?	-8.9%	-9.1%	6.31µM*
COc1ccc(-c2cc(=O)oc3c(O)c(O)ccc23)cc1	-2.8%	?	13.0%	-6.2%
CCOC(=O)CNC(=O)c1sc(NC(=O)c2cccc(F)c2)nc1C	-10.2%	-8.5%	-17.2%	-0.8%
COc1ccc(OCc2n[nH]c(=S)n2Cc2ccco2)cc1	-13.2%	-0.5%	2.0%	2.82µM*
Cc1ccc(Cn2cccc(NC(=O)NC3CCCCC3)c2=O)cc1	5.0%	-6.3%	20.2%	-1.6%	LmPK inh confirm=-0.7%
COc1ccc(C(=O)Oc2ccc(C)cc2)cc1S(=O)(=O)N1CCOCC1	.	.	4.3%	-10.8%
Nc1ccc2nc(-c3ccc(Cl)cc3)[nH]c2c1	-2.0%	-21.8%	-27.6%	0.3%
COCCN(C(=O)c1cc(Cl)ccn1)c1c(N)n(Cc2ccccc2)c(=O)[nH]c1=O	.	.	-24.9%	1.7%
CC1(C)CC(=O)C2=C(C1)OC1=C(C(=O)CC(C)(C)C1)C2c1ccc(O)c([N+](=O)[O-])c1	7.1%	6.6%	16.4%	-1.2%
SMILES	LmPK inh	Giardia FBPA inh	RE007 growth inh	Tb PYK inh	others
O=C(CCN1C(=O)[C@H]2CC=CC[C@H]2C1=O)NCc1nc(-c2ccc(Cl)cc2)no1	8.2%	-9.4%	-2.9%	-1.0%
C=C[C@]1(C)C[C@@H](OC(=O)CO)[C@]2(C)C(C)CC[C@]3(CCC(=O)[C@H]32)[C@@H](C)[C@@H]1O (stereo partly specified)	.	.	.	2.8%
O=C(C=Cc1cccnc1)c1ccccc1	.	.	44.7µM*	-1.9%
CN1CCc2c(sc3c2c(=O)n(-c2ccccc2)c2nnc(SCc4ccccc4)n32)C1	-9.5%	-7.5%	4.1%	31.6µM*
COC(=O)CSc1ccc2nnc(-c3ccc(F)cc3)n2n1	1.6%	2.7%	10.7%	-21.3%	LmPK inh confirm=0.2%
COc1ccc(CSCCc2n[nH]c(=S)n2-c2ccccc2)cc1	-2.9%	4.0%	12.3%	3.16µM*
Cc1nn(CCc2n[nH]c(=S)n2-c2cccc(Cl)c2)c(C)c1[N+](=O)[O-]	8.91µM*	-5.0%	-1.4%	?
COc1ccc(CN2CCN(Cc3c[nH]c4ccccc34)CC2)cc1OC	.	.	-9.7%	6.0%
CC[C@H](C)[C@H](NC(=O)[C@H](C)NC(=O)[C@H](Cc1cnc[nH]1)NC(=O)[C@@H]1CCCN1C(=O)CNC(=O)[C@H](CC(C)C)NC(=O)[C@H](CC(C)C)NC(=O)[C@H](Cc1ccc(O)cc1)NC(=O)CNC(=O)[C@H](C)NC(=O)[C@H](CO)NC(=O)[C@H](CC(N)=O)NC(=O)[C@H](CC(C)C)NC(=O)[C@@H](NC(=O)[C@H](Cc1c[nH]c2ccccc12)NC(=O)CN)[C@@H](C)O)C(=O)O	.	-0.2%	.	.
